Test results: PubChem BioAssay (Tox21)
Results filed as inconclusive are left out. Calls of active or inactive are those of the source. Calls come from the whole dose curve; as a rule, active = well fitted activation curve with a large enough effect in the repeat runs; inconclusive = weak or mixed curves; inactive = flat fitted curve, though single readings scatter.

assay: Caspase-3/7 induction in HepG2 cells by small molecules, qHTS assay (AID 1346978); conditions: HepG2 caspase-3/7 activation, Caspase-Glo luminescence, 17 h; series mostly up to 92.4 µM; caspase activation: at the top concentration; note: nearly all actives have a fitted effect of over 15% in size
Outline: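 Wild-type HepG2 cells, 2,000/well, settled 5 hr at 37 C and 5% CO2, then compound-treated for 17 hr; caspase-3/7 activity read by luminescent Caspase-Glo 3/7 after 30 min at room temperature.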
% is set by controls: 0 for no effect and ±100 for the full control effect.

| SMILES | caspase activation |
| --- | --- |
| CCN(CCCc1ccccc1)CCCc1ccccc1 | -0.155% [at 42.5 µM] (inactive) |
| CC(C)=CCC[C@](C)(O)[C@@H]1CC=C(C)CC1 | 9.53% (inactive) |
| O=CCCc1ccccc1 | 0.125% (inactive) |
| C=C(C)C(=O)OCCOP(=O)(O)O | -1.17% (inactive) |
| C[C@]12C(=O)OC(=O)[C@H]1[C@H]1C=C[C@@H]2C1 | -0.732% (inactive) |
| Cc1ccc([N+](=O)[O-])c(N)c1 | -2.09% (inactive) |
| CC(C)NC[C@@H](O)COc1cccc2ccccc12 | -0.97% [at 42.5 µM] (inactive) |
| O=C(O[C@@H](C(=O)O)[C@@H](OC(=O)c1ccccc1)C(=O)O)c1ccccc1 | -0.16% (inactive) |
| CCOC(=O)C1CC(=O)C(=C(O)C2CC2)C(=O)C1 (centres undefined) | 0.401% (inactive) |
| FC(F)(F)C(Cl)(Cl)Cl | 0.898% (inactive) |
| COc1ccc(S(=O)(=O)Nc2nnc(CC(C)C)s2)cc1 | -0.256% [at 42.5 µM] (inactive) |
| Cc1ccc([N+](=O)[O-])cc1Cl | 0.0097% (inactive) |
| CCCCc1ccc2nc(NC(=O)OC)[nH]c2c1 | -8.43% [at 42.5 µM] (inactive) |
| Cc1cc(NS(=O)(=O)c2ccc(N)cc2)nc(C)n1 | 1.75% [at 42.5 µM] (inactive) |
